In PubChem BioAssay AID1159580 (chemical genetic matrix, 2015):
In all, about 5,500 compounds went through this assay and about 2,000 (36%) were called active. Not shown: some 18% with an inconclusive outcome. No stated cut-off is given here; in the data, active means normalized growth mostly below about 0.91 (no sharp cut-off); inconclusive means no clear call, values can overlap the other calls; inactive means mostly above about 0.92. The list shows a part of the results.

Experiment: chemical genetic growth profiling, strain panel (AID 1159580);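 further: tested at 20 µM; growth read once vehicle control cultures reached saturation at 30 °C; 1 = growth at the plate median or of vehicle wells; lower values mean less growth of the strain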
Conditions: growth OD

Measured: normalized growth

C[C@@H]1CC[C@@]23CCC4(C)[C@@](C=CC5[C@@]6(C)CC[C@H](O)C(C)(C)C6CC[C@]54C)(OC2=O)C3[C@H]1C (stereo partly drawn)
active: S. cerevisiae deletion strains, locus YKL009W, strain mrt4, hits give low values 1.26 [resistant] | S. cerevisiae deletion strains, locus YLR371W, strain rom2, hits give low values 1.29 [resistant] | S. cerevisiae deletion strains, locus YOL012C, strain htz1 2.58 [resistant]
inactive: S. cerevisiae deletion strains, locus YJR043C, strain POL32, hits give low values 1 | S. cerevisiae deletion strains, locus YJR066W, strain TOR1, hits give low values 0.991 | S. cerevisiae deletion strains, locus YJR075W, strain HOC1, hits give low values 1.02 | S. cerevisiae deletion strains, locus YKL085W, strain MDH1 (second series), hits give low values 1 | S. cerevisiae deletion strains, locus YKL085W, strain MDH1, hits give low values 1 | S. cerevisiae deletion strains, locus YKL160W, strain elf1, hits give low values 1.01 | S. cerevisiae deletion strains, locus YKL190W, strain CNB1, hits give low values 1.01 | S. cerevisiae deletion strains, locus YKR001C, strain vps1, hits give low values 1.06 | S. cerevisiae deletion strains, locus YKR026C, strain gcn3, hits give low values 1.01 | S. cerevisiae deletion strains, locus YKR091W, strain srl3, hits give low values 1 | S. cerevisiae deletion strains, locus YLL001W, strain dnm1, hits give low values 1.02 | S. cerevisiae deletion strains, locus YLL026W, hits give low values 1 | S. cerevisiae deletion strains, locus YLL041C, strain sdh2, hits give low values 1 | S. cerevisiae deletion strains, locus YLR027C, strain aat2, hits give low values 1 | S. cerevisiae deletion strains, locus YLR039C, strain RIC1, hits give low values 1.09 | S. cerevisiae deletion strains, locus YLR058C, strain SHM2, hits give low values 1.02 | S. cerevisiae deletion strains, locus YLR102C, strain apc9, hits give low values 1.03 | S. cerevisiae deletion strains, locus YLR113W, strain HOG1, hits give low values 1.02 | S. cerevisiae deletion strains, locus YLR221C, strain rsa3, hits give low values 0.998 | S. cerevisiae deletion strains, locus YLR258W, strain gsy2, hits give low values 0.996 | S. cerevisiae deletion strains, locus YLR262C, strain YPT6 (second series), hits give low values 1.02 | S. cerevisiae deletion strains, locus YLR262C, strain YPT6, hits give low values 1.09 | S. cerevisiae deletion strains, locus YLR268W, strain sec22, hits give low values 1.03 | S. cerevisiae deletion strains, locus YLR320W, strain mms22, hits give low values 1.01 | S. cerevisiae deletion strains, locus YLR330W, strain CHS5, hits give low values 1.03 | S. cerevisiae deletion strains, locus YLR342W, strain FKS1 (second series), hits give low values 1.02 | S. cerevisiae deletion strains, locus YLR342W, strain FKS1, hits give low values 1.01 | S. cerevisiae deletion strains, locus YLR357W, strain rsc2, hits give low values 1.07 | S. cerevisiae deletion strains, locus YLR370C, strain arc18, hits give low values 1.01 | S. cerevisiae deletion strains, locus YLR384C, strain iki3, hits give low values 0.981 | S. cerevisiae deletion strains, locus YLR418C, strain cdc73, hits give low values 1.07 | S. cerevisiae deletion strains, locus YML016C, strain PPZ1, hits give low values 1.01 | S. cerevisiae deletion strains, locus YML032C, strain rad52, hits give low values 1.02 | S. cerevisiae deletion strains, locus YML120C, strain ndi1, hits give low values 1 | S. cerevisiae deletion strains, locus YML124C, strain tub3, hits give low values 1 | S. cerevisiae deletion strains, locus YMR058W, strain fet3, hits give low values 1 | S. cerevisiae deletion strains, locus YMR078C, strain ctf18, hits give low values 0.991 | S. cerevisiae deletion strains, locus YMR125W, strain sto1, hits give low values 1.01 | S. cerevisiae deletion strains, locus YMR129W, hits give low values 0.997 | S. cerevisiae deletion strains, locus YMR205C, strain PFK2, hits give low values 1.02 | S. cerevisiae deletion strains, locus YMR223W, strain ubp8, hits give low values 1.08 | S. cerevisiae deletion strains, locus YMR231W, strain pep5, hits give low values 0.98 | S. cerevisiae deletion strains, locus YMR307W, strain GAS1, hits give low values 1.13 | S. cerevisiae deletion strains, locus YNL067W, strain RPL9B, hits give low values 1.01 | S. cerevisiae deletion strains, locus YNL071W, strain lat1, hits give low values 1.01 | S. cerevisiae deletion strains, locus YNL183C, strain NPR1, hits give low values 0.998 | S. cerevisiae deletion strains, locus YNL209W, strain ssb2, hits give low values 1.01 | S. cerevisiae deletion strains, locus YNL233W, strain BNI4, hits give low values 1.05 | S. cerevisiae deletion strains, locus YNL248C, strain rpa49, hits give low values 1.01 | S. cerevisiae deletion strains, locus YNL250W, strain rad50, hits give low values 1 | S. cerevisiae deletion strains, locus YNL271C, strain bni1, hits give low values 0.994 | S. cerevisiae deletion strains, locus YNL298W, strain CLA4, hits give low values 1 | S. cerevisiae deletion strains, locus YNL307C, strain MCK1, hits give low values 1 | S. cerevisiae deletion strains, locus YNL322C, strain KRE1 (second series), hits give low values 0.998 | S. cerevisiae deletion strains, locus YNR049C, strain mso1, hits give low values 1.01 | S. cerevisiae deletion strains, locus YNR052C, strain pop2, hits give low values 1.02 | S. cerevisiae deletion strains, locus YOL006C, strain TOP1, hits give low values 1.08 | S. cerevisiae deletion strains, locus YOL147C, strain pex11, hits give low values 1.01 | S. cerevisiae deletion strains, locus YOR001W, strain rrp6, hits give low values 1 | S. cerevisiae deletion strains, locus YOR061W, strain CKA2, hits give low values 1.01 | S. cerevisiae deletion strains, locus YOR069W, strain VPS5, hits give low values 1.01 | S. cerevisiae deletion strains, locus YOR070C, strain gyp1, hits give low values 1.03 | S. cerevisiae deletion strains, locus YOR080W, strain dia2, hits give low values 1.09 | S. cerevisiae deletion strains, locus YOR083W, strain WHI5, hits give low values 1.01 | S. cerevisiae deletion strains, locus YOR106W, strain vam3, hits give low values 1.02 | S. cerevisiae deletion strains, locus YOR136W, strain idh2, hits give low values 1.06 | S. cerevisiae deletion strains, locus YOR144C, strain elg1, hits give low values 0.997 | S. cerevisiae deletion strains, locus YOR184W, strain ser1, hits give low values 1.05 | S. cerevisiae deletion strains, locus YOR231W, strain MKK1, hits give low values 1.02 | S. cerevisiae deletion strains, locus YOR265W, strain rbl2, hits give low values 1.01 | S. cerevisiae deletion strains, locus YOR270C, strain vph1, hits give low values 1.05 | S. cerevisiae deletion strains, locus YOR290C, strain snf2, hits give low values 1 | S. cerevisiae deletion strains, locus YOR316C, strain cot1, hits give low values 1.03 | S. cerevisiae deletion strains, locus YPL051W, strain arl3, hits give low values 1.02 | S. cerevisiae deletion strains, locus YPL055C, strain LGE1, hits give low values 1.06 | S. cerevisiae deletion strains, locus YPL078C, strain atp4, hits give low values 1.02 | S. cerevisiae deletion strains, locus YPL106C, strain sse1, hits give low values 1.03 | S. cerevisiae deletion strains, locus YPL240C, strain hsp82, hits give low values 1 | S. cerevisiae deletion strains, locus YPL256C, strain CLN2, hits give low values 1.06 | S. cerevisiae deletion strains, locus YPR119W, strain clb2, hits give low values 0.986 | S. cerevisiae deletion strains, locus YPR141C, strain kar3, hits give low values 1 | S. cerevisiae deletion strains, locus YPR163C, strain tif3, hits give low values 1 | S. cerevisiae deletion strains, locus YPR167C, strain met16, hits give low values 1.05 | S. cerevisiae deletion strains, strain wtn01, hits give low values 1 | S. cerevisiae strains, strain wild type, hits give low values 1.02
